# Source: PubChem BioAssay (National Center for Advancing Translational Sciences (NCATS))
# Most compounds without a hit are left out; they make up all but 2% or so of the library.
# IL-2 act: qHTS of IL-2 Activators; activation, % (series mostly up to about 46 µM); IL-2 activation reporter assay, cell-based qHTS; stimulated with anti-CD3/CD4/CD28 beads; in transgenic mouse T cells; hit rate 0.065% among 360,000; in the data active = activation above about 50%; inconclusive = mostly about 30% to 49%; also: 0% is about no effect
#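 Unstimulated transgenic mouse T cells; 60-min compound exposure; bead-based TCR/CD4/CD28 stimulation; 18 h culture, 37 degrees C; dual fluorescence (EGFP, DsRed) plate cytometry.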
# ClpP mod: qHTS Assay for Activators of ClpP. purified B. subtilis ClpP, FRET peptide cleavage, 20 min. hit rate 1.9% among 340,000. ATP-dependent Clp protease proteolytic subunit (Bacillus subtilis (strain 168)), P80244. Potency, µM (series often up to 57.5 µM), for inactives: at the highest dose activity change, negative = active. AID 651965, 2013; active = well fitted falling curve with a large enough effect; inconclusive = small, poorly fitted or top-dose-only effect; inactive = no such curve, though single readings can be large or run the other way; also: potency is read from the fitted curve at half-maximal effect; the source files actives as falling curves though it sought activators and does not explain the sign; nearly all actives have a fitted effect of over 65% in size
# Target sequence (P80244 whole entry, looked up): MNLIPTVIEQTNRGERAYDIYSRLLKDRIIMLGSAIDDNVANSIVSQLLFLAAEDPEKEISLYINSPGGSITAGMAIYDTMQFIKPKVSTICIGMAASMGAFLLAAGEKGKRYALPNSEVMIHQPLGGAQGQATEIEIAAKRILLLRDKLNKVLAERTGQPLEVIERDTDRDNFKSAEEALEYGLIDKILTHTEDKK
#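 Purified B. subtilis ClpP, 10 microg/mL final in Tris/HCl pH8 with KCl, BSA, glycerol and Tween-20, cleaved an Abz/nitrotyrosine-quenched decapeptide. Fluorescence (ex 320, em 430) was read at 0 and 20 min at room temperature. Delta was normalized to 5.8 microM ADEP and DMSO/no-enzyme controls.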
# NPSR antag: qHTS Assay for Antagonists of the Neuropeptide S Receptor: cAMP Signal Transduction; CHO-NPSR cells, cAMP TR-FRET, antagonist mode; Q6W5P4; Potency, µM (highest dose often 38.3 µM), for the others: at the highest dose activity change, negative = inhibition, hits mostly inhibitors; hit rate 1% among 220,000; also: potency is read from the fitted curve at half-maximal effect; % is scaled to controls: 0 for no effect and ±100 for the full control effect; nearly all actives have a fitted effect of over 50% in size
# Target sequence (Q6W5P4 whole entry, looked up): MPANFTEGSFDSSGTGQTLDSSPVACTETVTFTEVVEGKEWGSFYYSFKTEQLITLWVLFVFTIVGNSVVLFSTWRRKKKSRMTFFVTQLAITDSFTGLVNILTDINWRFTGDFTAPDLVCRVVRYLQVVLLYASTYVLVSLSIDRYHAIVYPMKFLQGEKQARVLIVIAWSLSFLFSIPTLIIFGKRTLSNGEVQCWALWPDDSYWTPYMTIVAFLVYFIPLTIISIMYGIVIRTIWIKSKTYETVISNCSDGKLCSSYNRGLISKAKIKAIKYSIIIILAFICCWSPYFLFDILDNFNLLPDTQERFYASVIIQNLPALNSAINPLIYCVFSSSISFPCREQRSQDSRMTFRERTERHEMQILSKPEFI
# PKM2 act: qHTS Assay for Activators of Human Muscle isoform 2 Pyruvate Kinase. Pyruvate kinase PKM (Homo sapiens), P14618. purified PKM2, Kinase-Glo ATP luminescence, activation; response scale: 0% is enzyme alone, no compound. Potency, µM (top dose mostly 57.5 µM), for inactives: at the top dose activation, most hits filed as activators. hit rate 0.34% among 260,000; also: potency is read from the fitted curve at half-maximal effect; % is scaled to controls: 0 for no effect and ±100 for the full control effect; nearly all actives have a fitted effect of over 55% in size
#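 Purified hPK-M2 (>95% pure) converted ADP (0.1 mM final) to ATP with 0.5 mM PEP in 50 mM imidazole pH7.2, KCl, MgCl2, Tween 20, BSA; 1 h at room temperature. ATP detected by Kinase-Glo luminescence.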
# ClpP inh valid: qHTS Assay for Activators of ClpP: Hit Validation of Inhibitors | shares compounds with ClpP mod | purified B. subtilis ClpP, FRET-FV substrate cleavage, 20 min | Potency, µM (series often up to 57.5 µM), for inactives: top-dose activity change, negative = inhibition, most hits filed as inhibitors | hit rate 40% among 470; also: potency is read from the fitted curve at half-maximal effect; % is scaled to controls: 0 for no effect and ±100 for the full control effect; nearly all actives have a fitted effect of over 70% in size
# The depositor's hits bear a star; ? = inconclusive; . = no result given; ! = not confirmed by another sample; [ ] = remark or other dose. Unless noted, calls follow the shape of the dose curve; as a rule, active = well fitted curve in the direction sought with a large enough effect; inconclusive = small, poorly fitted or top-dose-only effect, or another doubt; inactive = no such curve, though single readings can be large; an effect the other way counts as inactive or inconclusive.
SMILES,IL-2 act,ClpP mod,NPSR antag,PKM2 act,ClpP inh valid
CC(C)NS(=O)(=O)c1ccc(NC(=O)C(C)OC(=O)CCCOc2ccccc2)cc1 (stereo not drawn),0,0%,.,.,.
NC1=NC[C@H](Cc2ccc(O)cc2)N1CC1CCCCC1,0,0%,3%,1%,.
CCCOc1ccc(/C(CC)=N/NC(=O)C2(C)CC2(Br)Br)cc1 (stereo not drawn),0,-1%,-32%,-1%,.
CCCCNC(=O)CCC(=O)Nc1ccc2nc(N3CCCCC3)cc(C)c2c1,-1,3%,-6%,2%,.
O=S(=O)(c1ccccc1)N1CCC2(CC1)OCCN2S(=O)(=O)c1cccs1,0,33%,.,.,0%
CC1CCN(S(=O)(=O)c2ccc(NC(=O)c3cccs3)cc2)CC1,1,127%,-22%[46.1 µM],-3%,-1%
O=C1C(Cl)=C(N2CCC(C(=O)O)CC2)C(=O)c2ccccc21,-3,1%,-6%[7.67 µM],8%,.
CCN1CCN(C(=O)CN(c2ccc(F)c(Cl)c2)S(C)(=O)=O)CC1,-1,.,1%,-16%,.
O=C(CCN1C(=O)c2cccc3cccc(c23)C1=O)NCC1CCCO1 (stereo not drawn),1,.,-1%,1%,.
O=C(Cn1c(=O)sc2ccccc21)NCCOc1ccccc1F,-2,7.9µM*,-1%[46.1 µM],2%,-1%
CCOc1ccccc1-c1nc2c([nH]1)c(=O)n(C)c(=O)n2C,6,3.5µM*,-8%[46.1 µM],-5%,22µM*
CN(Cc1ccco1)C(=O)c1c[nH]c2ccc(S(=O)(=O)Nc3ccc4c(c3)OCCO4)cc2c1=O,-1,3.5µM*,4%,-8%,-3%
CCc1ccc(NC(=O)CSc2nnc3[nH]c(=O)cc(-c4ccccc4)n23)cc1,.,5%,.,.,.
O=C(NC1CCCCC1)N(Cc1cc2cc3c(cc2[nH]c1=O)OCCO3)CC1CCCO1 (stereo not drawn),-3,10µM*,-12%[46.1 µM],-3%,?
CCn1c(=O)sc2cc(NS(=O)(=O)c3ccc(C)cc3)ccc21,.,-1%,.,.,.
Cc1ccc(C(NC(=O)c2ccccc2S(C)(=O)=O)c2ccccc2)cc1 (stereo not drawn),0,.,.,-7%,.
Cc1ccc(OCCC(=O)NNC(=O)c2ccncc2)cc1,-2,-1%,.,.,.
COC(=O)c1c(NC(=O)C2COc3ccccc3O2)sc2c1CCN(C(=O)OC)C2 (stereo not drawn),-2,?,.,.,.
Cc1cnn(-c2nc(-c3cccs3)cc(C(F)(F)F)n2)c1,1,-23%,-10%[46.1 µM],-2%,.
CCN(CC)S(=O)(=O)c1cccc2c(N(C)C)cccc12,1,3.5µM*,4%[46.1 µM],-3%,-4%
c1ccc2nc(-c3ccc(N4CCOCC4)cc3)ccc2c1,-4,106%,16%[46.1 µM],-28%,7%
CC1=C(c2ccc(C)c(C)c2)S(=O)(=O)N(Cc2ccc(C(=O)NC(C)c3ccccc3)cc2)C1=O (stereo not drawn),.,5.6µM*,.,.,34µM*
COc1ccc(-c2cc(C(F)(F)F)nc(N3CCN(C)CC3)n2)cc1OC,-4,0%,-2%[46.1 µM],0%,.
O=C(Cc1ccc(F)cc1)Nc1cccc(-c2nc3cccnc3s2)c1,.,8.9µM*,.,.,-13%
COC(=O)C1CCCCN1C(=O)c1ccc2oc(C(C)C)nc2c1 (stereo not drawn),-4,-1%,.,1%,.
SMILES,IL-2 act,ClpP mod,NPSR antag,PKM2 act,ClpP inh valid
CCS(=O)(=O)c1ccc2oc(SCC(=O)NCCc3ccccc3)nc2c1,-4,.,-8%,3%,.
CCOc1ccc(-c2cn3c(n2)sc2cc(C(=O)NC4CCCc5ccccc54)ccc23)cc1 (stereo not drawn),.,5µM*,.,.,?
COc1cc2c(cc1NC(=O)CN1CCN(S(=O)(=O)c3ccccc3F)CC1)oc1ccccc12,-3,3.5µM*,-29%[46.1 µM],-5%,?
Cc1ccnc(NS(=O)(=O)c2ccc(N3C(=O)C4CCCCC4C3=O)cc2)n1 (stereo not drawn),0,.,.,-3%,.
Cn1c(=O)c([N+](=O)[O-])c(N2CCN(Cc3ccc4c(c3)OCO4)CC2)c2ccccc21,-1,0%,-32%,0%,.
CCOc1cccc(C2c3[nH]c4ccccc4c3CCN2C(=O)CCC2CCCC2)c1 (stereo not drawn),.,-1%,.,.,.
CC(C)C(OC(=O)c1cc2occc2n1C)C(=O)NCc1ccc2c(c1)OCO2 (stereo not drawn),-4,-4%,-26%[46.1 µM],-1%,.
Cc1c(NC(=O)COC(=O)c2ccccc2Cl)c(=O)n(-c2ccccc2)n1C,0,.,3%,-3%,.
COc1cc2ccccc2cc1C(=O)Nc1ccc(Br)cn1,0,3.5µM*,.,1%,?
Cc1ccc(C(=O)Nc2ccccc2C(=O)OCc2cc(=O)n3nc(C(C)C)sc3n2)cc1,.,3%,.,.,.
Cc1ccccc1Nc1c(-c2c[nH]c3ccccc23)nc2ccc(Cl)cn12,.,5µM*,.,.,-16%
COc1cccc2c1cc1c(=O)n(CC(=O)N3CCC(C)CC3)nc(C)n12,0,2.5µM*!,.,.,4.9µM*
CCOc1ccc2nc(-c3ccccc3)[nH]c2c1,-4,7.1µM*,9%[46.1 µM],-23%,6.9µM*
O=C(c1cc2c(=O)n3ccccc3nc2s1)N1CCOCC1,2,4.5µM*,1%[46.1 µM],-8%,24µM*
CCO[C@@H]1OC(C(=O)N2CCN(Cc3ccccc3)CC2)=C[C@H](c2csc3ccccc23)[C@H]1CCCO,-1,1%,?,0%,.
CCOC(=O)CNc1c(-c2ccc(OC)cc2)nc2ccc(Cl)cn12,3,-9%,-3%[46.1 µM],-11%,.
CCC(Sc1nc2ccccc2c2nc(CCc3c(C)n[nH]c3C)nn12)C(=O)Nc1ccc(F)cc1 (stereo not drawn),.,2%,.,.,.
CCCOC(=O)C1=C(C)NC2=C(C(=O)CC(C)(C)C2)C1c1ccc(N(C)C)cc1 (stereo not drawn),0,-5%,-16%[46.1 µM],2%,.
O=C(O)C1=CC(=C(c2ccc(O)c(C(=O)O)c2)c2ccc(O)c(C(=O)O)c2)C=CC1=O,.,4%,-14%[46.1 µM],.,?
COc1cccc(NC(=O)c2cc3c(=O)n(C)c4ccccc4c3n2C)c1,.,216%,.,.,22µM*
CCOc1ccccc1CNC(=O)c1cc2c(=O)n(Cc3cccnc3)ccc2nc1C,.,6.3µM*,.,.,-2%
CC(NC(=O)c1ccccc1Br)c1nnc(SCC(=O)NC2CCCCC2)n1C (stereo not drawn),0,.,.,-2%,.
COc1ccccc1Oc1ccc(S(=O)(=O)N2CCOCC2)cc1S(=O)(=O)N1CCOCC1,0,-9%,-2%[46.1 µM],4%,.
Cc1ccc(NS(=O)(=O)c2cc3c4c(cccc4c2)C(=O)NC3=O)cc1,0,.,-2%,1%,.
O=C(Nc1ccccc1Cl)c1cc2c(-c3ccccc3)nn(-c3ccccc3)c2s1,.,?,.,.,19µM*
CCOC(=O)c1c(C)[nH]c(C(=O)OC(C)C(=O)NC2CCCCC2C)c1C (stereo not drawn),0,1%,.,.,.
CCOC(=O)C1(C(=O)OCC)C(c2ccccc2)CC(O)N1C(C)=O (stereo not drawn),0,.,13%,-1%,.
Cc1cc(C)n(CC(=O)N/N=C/c2cccc([N+](=O)[O-])c2)n1,1,-3%,18%,-8%,.
